Most compounds without a hit are left out; they make up all but 18% or so of the library.
CtBP-E1A blk: inhibitors of CtBP/E1A interaction. AlphaScreen GST-E1A/His-CtBP binding, 1536-well; active compounds read low. activity change, % (test concentration not listed). actives 0.49% (n = 340,000); in the data active = activity change below about -65%; inconclusive = mostly about -30% to -63%
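Steps: dispense buffer (Tris pH 8.0, NaCl 300 mM, TCEP 1 mM, BSA, Tween 20); add 5X protein mix (GST-E1A, His-CtBP, 125 nM each); pin 23 nL compound; 2 h at 37 °C, dark; add 5X beads (50 ug/mL); 1 h; read.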
Six1-Eya2 inh: inhibitors of human Six1/Eya2 interaction; Q15475+O00167; AlphaScreen GST-Six1/His-Eya2 binding, biochemical; active compounds read low; activity change, % (no concentration beside the values); actives 0.56% (n = 360,000); AID 651725; in the data active = activity change below about -65%; inconclusive = mostly about -30% to -63%
Target sequence (O00167 whole entry, looked up): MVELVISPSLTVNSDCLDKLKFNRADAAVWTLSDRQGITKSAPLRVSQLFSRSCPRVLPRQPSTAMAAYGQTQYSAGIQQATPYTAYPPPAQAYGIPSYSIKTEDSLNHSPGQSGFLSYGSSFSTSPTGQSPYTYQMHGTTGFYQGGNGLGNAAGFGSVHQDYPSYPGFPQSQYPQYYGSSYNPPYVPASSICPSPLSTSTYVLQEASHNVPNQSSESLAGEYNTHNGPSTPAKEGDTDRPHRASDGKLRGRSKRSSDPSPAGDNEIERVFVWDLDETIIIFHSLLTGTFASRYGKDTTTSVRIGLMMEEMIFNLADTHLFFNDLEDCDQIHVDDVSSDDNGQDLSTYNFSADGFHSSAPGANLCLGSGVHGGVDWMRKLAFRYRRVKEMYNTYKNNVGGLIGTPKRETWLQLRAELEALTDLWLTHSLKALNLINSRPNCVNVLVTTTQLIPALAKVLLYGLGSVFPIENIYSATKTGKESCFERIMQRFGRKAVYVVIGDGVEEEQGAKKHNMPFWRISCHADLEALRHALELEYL
Target sequence (Q15475 whole entry, looked up): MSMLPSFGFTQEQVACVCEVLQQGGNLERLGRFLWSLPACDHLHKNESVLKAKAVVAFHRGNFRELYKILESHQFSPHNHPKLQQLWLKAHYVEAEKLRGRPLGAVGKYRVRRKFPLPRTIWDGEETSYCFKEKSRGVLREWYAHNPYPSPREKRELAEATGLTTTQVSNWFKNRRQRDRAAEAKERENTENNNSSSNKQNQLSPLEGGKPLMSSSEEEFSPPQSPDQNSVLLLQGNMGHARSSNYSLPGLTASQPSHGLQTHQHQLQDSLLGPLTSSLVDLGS
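Six1/Eya2 binding was read as AlphaScreen signal after compounds were pinned into GST-Six1 plus His-tagged Eya2 (5X stock 250/500 nM) in pH 8.0 Tris/NaCl/TCEP buffer, beads added, then incubated 1 h, 37 C, dark.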
DT40 TDP1 no CPT: qHTS for Inhibitors of human tyrosyl-DNA phosphodiesterase 1 (TDP1): qHTS in cells in absence of CPT. DT40 Tdp1-/- hTDP1 cells, no CPT, ATP luminescence, 48 h. Potency, µM (doses to about 46.2 µM), for inactives: top-dose activity change, negative = growth inhibition, actives largely listed as inhibitors. actives 15% (n = 420,000); also: potency is read from the fitted curve at half-maximal effect; nearly all actives have a fitted effect of over 55% in size
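Chicken DT40 Tdp1-/- cells stably complemented with human TDP1 were seeded at 400 cells/well with DMSO in place of 20 nM camptothecin. After compound pinning, cells grew at least 48 hr at 37 °C; viability read by CellTiter-Glo luminescence.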
TDP1 block: blocks human tyrosyl-DNA phosphodiesterase 1; Q9NUW8; recombinant TDP1, AlphaScreen DNA substrate cleavage; Potency, µM (doses to about 130 µM), inactives show at the top dose activity change, negative = inhibition, most hits filed as inhibitors; actives 0.28% (n = 350,000); also: potency is read from the fitted curve at half-maximal effect; nearly all actives have a fitted effect of over 40% in size
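AlphaScreen read-out: signal falls as enzyme removes the 3' tyrosine-FITC from a 5'-biotinylated DNA oligo (15 nM, 5 min, RT). Enzyme was E. coli-made recombinant Tdp1 at 1 nM, exposed to compound for 15 min beforehand; beads 10 ug/ml, 10 min.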
TDP1 cell CPT: growth inhibition of DT40 Tdp1-/-;hTDP1 cells with camptothecin (screen for TDP1 inhibitors) | chicken DT40 Tdp1-/-;hTDP1 cells + 20 nM CPT, ATP luminescence, 48 h | Potency, µM (highest dose often 46.2 µM), for inactives: top-dose activity change, negative = growth inhibition, actives largely listed as inhibitors | actives 12% (n = 420,000) | AID 686979; also: potency is read from the fitted curve at half-maximal effect; nearly all actives have a fitted effect of over 55% in size
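Cell growth measured by CellTiter-Glo luminescence after a minimum 48 h, 37 C compound exposure with 20 nM CPT in Tdp1-knockout DT40 cells stably expressing hTDP1, seeded 400/well; qHTS titration format.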
IL1B secr inh: inflammasome signaling inhibition, IL-1 beta readout; activity change, % at 57.5 µM; actives 4.7% (n = 360,000); AID 743279; THP-1 LPS/ATP IL-1B secretion, AlphaLISA, 16 h; active compounds read low; in the data active = activity change below about -50%; inconclusive = mostly about -30% to -49%
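Secreted IL-1B measured by AlphaLISA bead assay after 16 h compound exposure of THP-1 cells; compounds (final up to 57.5 uM) added 1 h before LPS (250 ng/mL) and ATP (1.25 mM) stimulation; lower signal means less secretion.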
Numbers without * were called inactive; ? = inconclusive; / = not tested or not shown; [ ] = remark or other dose. Unless noted, calls follow the shape of the dose curve; as a rule, active = well fitted curve in the direction sought with a large enough effect; inconclusive = small, poorly fitted or top-dose-only effect, or another doubt; inactive = no such curve, though single readings can be large; an effect the other way counts as inactive or inconclusive. % is scaled to controls: 0 for no effect and ±100 for the full control effect.

SMILES	CtBP-E1A blk	Six1-Eya2 inh	DT40 TDP1 no CPT	TDP1 block	TDP1 cell CPT	IL1B secr inh
C(=C/c1ccccc1)/c1ccccc1	/	/	/	6%	/	/
O=C(/C=C/c1cccc([N+](=O)[O-])c1)n1cnc2ccccc21	-19	41	2.6µM*	5%	2.6µM*	-68*
CCOc1ccc(/C=C(/NC(=O)c2ccc(Cl)cc2)C(=O)O)cc1OCC	12	1	0%	5%	-3%	31
CCOC(=O)C1(Cc2cccc(OC)c2)CCN(Cc2cccc3c2OCO3)CC1	-9	-7	18µM*	-11%	?	-1
Cc1cccc(C)c1NC(=O)CN(C)C(=O)c1cccc(S(=O)(=O)N2CCN(c3ccc(F)cc3)CC2)c1	0	-8	7.3µM*	13%	12µM*	-19
Cc1ccc(S(=O)(=O)c2nnn3c2nc(N2CCC(C)CC2)c2cc(Cl)ccc23)cc1C	/	/	21µM*	0%	?	/
O=C(O)CSc1nc(-c2ccccc2)cc(=O)[nH]1	13	-1	0%	-1%	-1%	-1
CCOc1ccc(S(=O)(=O)N2CCN(CC(O)COc3cccc([N+](=O)[O-])c3)CC2)cc1 (stereo not given)	3	-11	23µM*	/	15µM*	?
Oc1ccc(Br)cc1-c1cc(-c2ccccc2)n[nH]1	9	0	?	8%	?	-2
Cc1cc(C)cc(N(CC(=O)Nc2cccc(C)c2C)S(=O)(=O)c2c(C)[nH]c(=O)[nH]c2=O)c1	/	3	-6%	0%	9%	7
O=Cc1cc2ccccc2nc1SCc1ccc(Cl)c(Cl)c1	8	5	0.92µM*	-2%	1µM*	83
Cc1ccc(-n2c(C)c3c(C)nnc(C)c3c2C)cc1	/	/	/	4%	/	/
O=C(CN1C(=O)NC(c2ccccc2)(c2ccccc2)C1=O)NCc1cccs1	7	0	16%	0%[56.1 µM]	-2%	-14
COc1ccccc1NC(=O)c1ncoc1-c1ccco1	/	/	0%	9%	-11%	/
CN(C)c1ccc(-c2cc(C3C4C=CCCC4(C)C(=O)N3Cc3ccccc3)ccc2F)cc1 (stereo not given)	/	/	/	22%	/	/
CCOc1ccc(/C=N/Nc2ccccc2)cc1	/	-1	15µM*	/	?	23
COC(=O)c1[nH]c2c(c1C)C(=O)CCC2	8	-2	-10%	0%	-4%	41
C#CCN(C[C@H]1[C@H](OC(=O)NC2CCCC2)[C@H](OC(=O)NC2CCCC2)C[C@@H](C(=O)OC)[C@H]1C(=O)OC)S(=O)(=O)c1ccc(C)cc1	-2	-3	16µM*	/	13µM*	-60*
Cc1ccc(C(=O)c2cn(CC(=O)NC3CCCCC3)c3nc(C)ccc3c2=O)cc1	/	/	?	0%	-27%	/
CCOC(=O)N1CCN(C(=O)CSCC(=O)Nc2nc(-c3ccc4c(c3)OCO4)cs2)CC1	-28	?	21µM*	1%	21µM*	?
COC(=O)C1=C(C)N(Cc2ccccc2)C(=NCc2cc(OC)c(OC)c(OC)c2)N[C@H]1c1ccc(Br)cc1	-2	-3	18µM*	0%	13µM*	?
CSc1ccc(NC(=O)NCCCN2CCC(Cc3ccccc3)CC2)cc1	/	?	23µM*	/	?	-54*
CC(C)(C)OC(=O)N/N=C/c1cc(N=Nc2ccccc2)ccc1O	-7	-27	?	11%	?	-11
Cc1ccc2oc3c(c(=O)c2c1)C(c1ccc(F)cc1)N(c1nc(C)c(C)s1)C3=O (stereo not given)	/	/	-19%	1%	-3%	/
CCOC(=O)CCCCCC(=O)Nc1ccc2c(c1)CC(=O)N([C@H](C)CO)C[C@@H](C)[C@H](CN(C)Cc1ccc3c(c1)OCO3)O2	-6	-8	?	5%	?	7
SMILES	CtBP-E1A blk	Six1-Eya2 inh	DT40 TDP1 no CPT	TDP1 block	TDP1 cell CPT	IL1B secr inh
COc1ccc(-c2nnc(COc3ccc4ccccc4c3)o2)cc1OC	-2	-1	?	5%	-16%	-11
COc1cc(C(CCN2CCOCC2)c2c(OC)cc(OC)c3c(C)cc(=O)oc23)cc(OC)c1OC (stereo not given)	-2	-3	-28%	13%	?	-9
CCc1nc2ccccc2c(C(=O)OCC(=O)NC2CC2)c1C	1	3	?	-3%	?	-23
CCCN(C(=O)COc1cc(=O)n(CC)c2ccccc12)c1ccc(C(C)C)cc1	/	/	10µM*	1%	16µM*	/
COc1ccc2c(c1)NC(c1ccc(N(C)C)cc1)c1cccn1-2 (stereo not given)	35	21	15µM*	7%	?	25
CCc1nc2c(OCCC3CCCCC3)cccn2c1N(C)C(=O)CC(C)C	-13	-19	10µM*	/	21µM*	?
CCOC(=O)N1CCN(C(=O)c2ccc3c(Cl)c4c(nc3c2)CCCC4)CC1	0	-4	?	2%	?	-51*
COc1cc(Cl)c(CN2CCC(CCC(=O)NC3CC3)CC2)cc1OC	3	0	14%	/	14%	32
CCC1(CC)C(=O)C(C)(C)C(=O)OC1c1cccs1 (stereo not given)	4	7	21µM*	7%	?	18
Cc1nn(C(C)C(=O)Nc2ccccc2C(F)(F)F)c(=O)c2c1sc1ccccc12 (stereo not given)	/	/	-10%	3%	-6%	/
CCOc1ccc(CCNS(=O)(=O)c2c(C)nc3scc(C)n3c2=O)cc1OCC	-25	1	-3%	9%	-10%	-8
CCCCCCCNC(=O)C1(CC2CC(c3ccc(Cl)cc3)=NO2)CCNCC1 (stereo not given)	0	2	10µM*	/	8.2µM*	-84*
Nc1ccc2c(c1)C(=O)c1ccccc1C2=O	-18	-14	-24%	-6%	2%	-3
O=C(c1cccc(C(F)(F)F)c1)C1CCCN(C(=O)CCCn2cncn2)C1 (stereo not given)	6	2	-11%	-3%	2%	0
O=C(c1ccc2[nH]c3c(c2c1)CCCC3)N1CCN(c2ccc(F)cc2)CC1	-3	-24	?	11%	23µM*	-18
COc1ccc(CNC(=O)c2sc(=O)n(Cc3ccccc3C)c2C)cc1	-8	-19	?	/	?	-10
CS(=O)(=O)Nc1ccc(C(=O)Nc2ccc3ccccc3c2)cc1	1	-6	5.2µM*	/	2.9µM*	16
COc1ccccc1-c1nnc(NC(=O)c2ccc(S(=O)(=O)N3CCCC3)cc2)o1	-18	-11	9.2µM*	5%	23µM*	0
CCc1nc2ccc(F)cc2c(C(=O)NC2CCCCC2C)c1C (stereo not given)	-4	9	-22%	5%	-27%	14
CCCNC(=O)NC(=O)CN1C(=O)NC(C)(c2ccc3ccccc3c2)C1=O (stereo not given)	22	3	-26%	0%	-10%	12
